# Measurements as given in PubChem BioAssay (Tox21).
# Values without a mark were called inactive. Records with an inconclusive call do not appear. Entries that show only a call come without a potency. Activity calls are given as the source filed them. Unless noted, calls follow the shape of the dose curve; as a rule, active = well fitted curve in the direction sought with a large enough effect in the repeat runs; inconclusive = weak or mixed curves; inactive = no such curve, though single readings can be large; an effect the other way counts as inactive or inconclusive.
# Experiments:
# [1] = qHTS assay to identify small molecule agonists of H2AX (AID 1224845; active = well fitted activation curve with a large enough effect in the signal ratio in the repeat runs, not every such curve was filed as active; the % refers to the signal ratio)
# Summary of the method: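 Wild-type CHO-K1 cells plated overnight, then exposed 3 hr at 37C to compounds at 15 concentrations (0.76% DMSO). Lysed, then HTRF anti-pH2AX(S139)-cryptate/anti-H2AX-d2 detection after 24 hr at room temperature; emissions 665 and 620 nm.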
# [2] = qHTS assay to identify small molecule agonists of the hypoxia (HIF-1) signaling pathway (AID 1224846; active = well fitted activation curve with a large enough effect in the signal ratio in the repeat runs, not every such curve was filed as active; the % refers to the signal ratio)
# Summary of the method: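 Reporter induction in HRE-bla ME-180 cells is taken as agonism: cells sit 5 hrs after plating, receive compounds or DMSO only, incubate 17 hrs at 37C under 5% CO2, and are loaded with CCF4-AM for beta-lactamase FRET measurement.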
# [3] = qHTS assay to identify small molecule agonists of H2AX - cell viability counter screen (AID 1224847; calls by dose curve; also: top concentration of the series differs between compounds; nearly all actives have a fitted effect of over 30% in size)
# Summary of the method: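 Wild-type CHO-K1 cells (10% FBS medium) were plated overnight at 37C, exposed to compounds at 15 concentrations for 3 hr at 37C (0.76% DMSO final), and viability was read as CellTiter-Glo luminescence after 30 min at room temperature.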
# [4] = qHTS assay to identify small molecule antagonists of the estrogen related receptor (ERR) signaling pathway from Tox21 library (AID 1224848); also: nearly all actives have a fitted effect of over 50% in size
# Summary of the method: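 Tox21 10K compounds in DMSO tested for ERR pathway antagonism in NTP's ERR cell line; 18 h, 37 C exposure; ONE-Glo luminescence.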
# [5] = qHTS assay to identify small molecule agonists of the estrogen related receptor (ERR) signaling pathway from Tox21 library (AID 1224849; calls by dose curve; also: nearly all actives have a fitted effect of over 15% in size); conditions: ERR reporter cell line, ONE-Glo luciferase, 18 h; at 92.4 µM (top of the series) unless noted
# Summary of the method: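 Tox21 compounds tested for ERR agonism in an NTP reporter cell line: 18 h treatment at 37 C, then ONE-Glo luminescence.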
# [6] = qHTS RealTime-Glo MT Cell Viability Assay in HepG2 cells - 24 hour (AID 1224867); also: nearly all actives have a fitted effect of over 50% in size
# Summary of the method: (§1)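 Luminescence read-out: viable HepG2 cells reduce a prosubstrate to a NanoLuc substrate, giving a signal proportional to live cell number. Reads taken at 0, 8, 16, 24, 32 and 40 h of compound exposure at 37 C.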
# [7] = qHTS RealTime-Glo MT Cell Viability Assay in HEK293 cells - 32 hour (AID 1224868); also: nearly all actives have a fitted effect of over 50% in size; also: potency is read from the fitted curve at half-maximal effect
# Summary of the method: (§2)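 Nonlytic real-time viability readout: viable cells convert prosubstrate to NanoLuc substrate, giving luminescence proportional to live cell number. HEK293, 600 cells/well, compound added after 5 h, continuous culture at 37 C.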
# [8] = A CellTox Green Cytotoxicity Assay to monitor cytotoxicity in HEK293 cells - 0 hour (AID 1224869); also: nearly all actives have a fitted effect of over 50% in size
# Summary of the method: (§3)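 Tox21 screen in HEK293: membrane-impermeant cyanine dye fluoresces on binding dead-cell DNA; compound pinned 5 h post-seeding, plates held at 37 C, signal read repeatedly through 40 h.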
# [9] = qHTS RealTime-Glo MT Cell Viability Assay in HepG2 cells - 40 hour (AID 1224870); also: nearly all actives have a fitted effect of over 50% in size
# Summary of the method: (§4)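 HepG2 cells mixed with RealTime-Glo MT reagents (NanoLuc plus cell-permeant prosubstrate) were seeded at 600 cells/well, incubated 5 h at 37 C/5% CO2, then pinned with compounds in DMSO; nonlytic luminescence tracked viability during 40 h treatment.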
# [10] = A CellTox Green Cytotoxicity Assay to monitor cytotoxicity in HEK293 cells - 40 hour (AID 1224871); also: nearly all actives have a fitted effect of over 45% in size
# Summary of the method: as §3
# [11] = qHTS RealTime-Glo MT Cell Viability Assay in HEK293 cells - 16 hour (AID 1224872)
# Summary of the method: as §2
# [12] = qHTS RealTime-Glo MT Cell Viability Assay in HepG2 cells - 8 hour (AID 1224873); also: nearly all actives have a fitted effect of over 55% in size
# Summary of the method: as §4
# [13] = qHTS RealTime-Glo MT Cell Viability Assay in HEK293 cells - 40 hour (AID 1224874); conditions: RealTime-Glo luminescence; max response: active compounds read low; also: nearly all actives have a fitted effect of over 50% in size; also: potency is read from the fitted curve at half-maximal effect
# Summary of the method: (§5)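 HEK293 + NanoLuc + prosubstrate, 600 cells/well; 5 h, 37 C/5% CO2; compound 23 nL in DMSO by pintool; 37 C; luminescence read at 0, 8, 16, 24, 32 and 40 h time points.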
# [14] = A CellTox Green Cytotoxicity Assay to monitor cytotoxicity in HEK293 cells - 24 hour (AID 1224875); also: nearly all actives have a fitted effect of over 45% in size
# Summary of the method: as §3
# [15] = A CellTox Green Cytotoxicity Assay to monitor cytotoxicity in HepG2 cells - 16 hour (AID 1224876); also: nearly all actives have a fitted effect of over 45% in size
# Summary of the method: (§6)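 Measurements at 0, 8, 16, 24, 32 and 40 h of treatment captured CellTox Green fluorescence in HepG2 cells that had been co-plated with reagent and preincubated 5 h at 37 C/5% CO2.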
# [16] = qHTS RealTime-Glo MT Cell Viability Assay in HepG2 cells - 32 hour (AID 1224877); also: nearly all actives have a fitted effect of over 55% in size
# Summary of the method: as §1
# [17] = A CellTox Green Cytotoxicity Assay to monitor cytotoxicity in HepG2 cells - 24 hour (AID 1224878); also: nearly all actives have a fitted effect of over 45% in size
# Summary of the method: as §6
# [18] = A CellTox Green Cytotoxicity Assay to monitor cytotoxicity in HepG2 cells - 40 hour (AID 1224879); also: nearly all actives have a fitted effect of over 40% in size
# Summary of the method: as §6
# [19] = qHTS RealTime-Glo MT Cell Viability Assay in HEK293 cells - 0 hour (AID 1224880); also: nearly all actives have a fitted effect of over 45% in size; also: potency is read from the fitted curve at half-maximal effect
# Summary of the method: as §5
# [20] = A CellTox Green Cytotoxicity Assay to monitor cytotoxicity in HEK293 cells - 32 hour (AID 1224881); also: nearly all actives have a fitted effect of over 40% in size
# Summary of the method: as §3
smiles,measurement,setting,value
CC(C)=CCCC(C)O (stereo not given),Potency,[1],inactive
same,outcome,[2],inactive
same,Potency,[3],inactive
same,Potency,[4],inactive
same,"activity change, positive = activation",[5],0.538%
same,Potency,[6],inactive
same,Potency,[7],inactive
same,Potency,[8],inactive
same,Potency,[9],inactive
same,Potency,[10],inactive
same,Potency,[11],inactive
same,Potency,[12],inactive
same,max response,[13],0.513%
same,Potency,[14],inactive
same,Potency,[15],inactive
same,Potency,[16],inactive
same,Potency,[17],inactive
same,Potency,[18],inactive
same,Potency,[19],inactive
same,Potency,[20],inactive
Cc1ccc(O)cn1,Potency,[1],inactive
same,outcome,[2],inactive
same,Potency,[3],inactive
same,Potency,[4],inactive
same,"activity change, positive = activation",[5],9.23%
same,Potency,[6],inactive
same,Potency,[7],inactive
same,Potency,[8],inactive
same,Potency,[9],inactive
same,Potency,[10],inactive
same,Potency,[11],inactive
same,Potency,[12],inactive
same,max response,[13],-9.02%
same,Potency,[14],inactive
same,Potency,[15],inactive
same,Potency,[16],inactive
same,Potency,[17],inactive
same,Potency,[18],inactive
same,Potency,[19],inactive
ClC/C=C\CCl,Potency,[1],inactive
same,outcome,[2],inactive
same,Potency,[3],inactive
same,Potency,[4],inactive
same,"activity change, positive = activation",[5],-4.37%
same,Potency,[6],inactive
same,Potency,[7],inactive
same,Potency,[8],inactive
same,Potency,[9],inactive
same,Potency,[10],inactive
same,Potency,[11],inactive
same,Potency,[12],inactive
same,max response,[13],-46.5%
same,Potency,[14],inactive
same,Potency,[15],inactive
same,Potency,[16],inactive
same,Potency,[17],inactive
same,Potency,[18],inactive
same,Potency,[19],inactive
CCOCOCC,Potency,[1],inactive
same,outcome,[2],inactive
same,Potency,[3],inactive
same,Potency,[4],inactive
same,"activity change, positive = activation",[5],0.502%
same,Potency,[6],inactive
same,Potency,[7],inactive
same,Potency,[8],inactive
same,Potency,[9],inactive
same,Potency,[10],inactive
same,Potency,[11],inactive
same,Potency,[12],inactive
same,max response,[13],5.75%
same,Potency,[14],inactive
same,Potency,[15],inactive
same,Potency,[16],inactive
same,Potency,[17],inactive
same,Potency,[18],inactive
same,Potency,[19],inactive
same,Potency,[20],inactive
NCCCCCCNCCCCCCN,Potency,[1],inactive
same,outcome,[2],inactive
same,Potency,[3],inactive
same,Potency,[4],inactive
same,"activity change, positive = activation",[5],-13.7%
same,Potency,[6],inactive
same,Potency,[7],inactive
same,Potency,[8],inactive
same,Potency,[9],inactive
same,Potency,[10],inactive
same,Potency,[11],inactive
same,Potency,[12],inactive
same,max response,[13],-6.12%
same,Potency,[15],inactive
same,Potency,[16],inactive
same,Potency,[17],inactive
same,Potency,[18],inactive
same,Potency,[19],inactive
CCCCCCCCCCCCCOP(=O)(O)O,Potency,[1],inactive
same,outcome,[2],inactive
same,Potency,[3],inactive
same,Potency,[4],inactive
same,"activity change, positive = activation",[5],-2%
same,Potency,[6],inactive
same,Potency,[7],inactive
same,Potency,[8],inactive
same,Potency,[9],inactive
same,Potency,[10],inactive
same,Potency,[11],inactive
same,max response,[13],-0.341%
same,Potency,[14],inactive
same,Potency,[15],inactive
same,Potency,[16],inactive
same,Potency,[17],inactive
same,Potency,[18],inactive
same,Potency,[19],inactive
same,Potency,[20],inactive
CC1=CCC(=O)O1,Potency,[1],inactive
same,outcome,[2],inactive
same,Potency,[3],inactive
same,Potency,[4],inactive
same,"activity change, positive = activation",[5],8.22%
same,Potency,[6],inactive
same,Potency,[7],inactive
same,Potency,[8],inactive
same,Potency,[9],inactive
same,Potency,[10],inactive
same,Potency,[11],inactive
same,max response,[13],8.04%
same,Potency,[14],inactive
same,Potency,[15],inactive
same,Potency,[16],inactive
same,Potency,[17],inactive
same,Potency,[18],inactive
same,Potency,[19],inactive
Cc1cnccn1,Potency,[1],inactive
same,outcome,[2],inactive
same,Potency,[3],inactive
same,Potency,[4],inactive
same,"activity change, positive = activation",[5],-1.47%
same,Potency,[6],inactive
same,Potency,[7],inactive
same,Potency,[8],inactive
same,Potency,[9],inactive
same,Potency,[10],inactive
same,Potency,[11],inactive
same,Potency,[12],inactive
same,max response,[13],8.17%
same,Potency,[14],inactive
same,Potency,[15],inactive
same,Potency,[16],inactive
same,Potency,[17],inactive
same,Potency,[19],inactive
same,Potency,[20],inactive
O=c1cccc[nH]1,Potency,[1],inactive
same,outcome,[2],inactive
same,Potency,[3],inactive
same,Potency,[4],inactive
same,"activity change, positive = activation",[5],0.143%
same,Potency,[6],inactive
same,Potency,[7],inactive
same,Potency,[8],inactive
same,Potency,[9],inactive
same,Potency,[10],inactive
same,Potency,[11],inactive
same,Potency,[12],inactive
same,max response,[13],12.2%
same,Potency,[14],inactive
same,Potency,[15],inactive
same,Potency,[16],inactive
same,Potency,[17],inactive
same,Potency,[18],inactive
same,Potency,[19],inactive
same,Potency,[20],inactive
OCCCCl,Potency,[1],inactive
same,outcome,[2],inactive
same,Potency,[3],inactive
same,Potency,[4],inactive
same,"activity change, positive = activation",[5],-6.99%
same,Potency,[6],inactive
same,Potency,[7],inactive
same,Potency,[8],inactive
same,Potency,[9],inactive
same,Potency,[10],inactive
same,Potency,[11],inactive
same,Potency,[12],inactive
same,max response,[13],8.9%
same,Potency,[14],inactive
same,Potency,[15],inactive
same,Potency,[16],inactive
same,Potency,[17],inactive
same,Potency,[18],inactive
same,Potency,[19],inactive
same,Potency,[20],inactive
Cn1cccc1,Potency,[1],inactive
same,outcome,[2],inactive
same,Potency,[3],inactive
same,Potency,[4],inactive
same,"activity change, positive = activation",[5],-4.51%
same,Potency,[6],inactive
same,Potency,[7],inactive
same,Potency,[8],inactive
same,Potency,[9],inactive
same,Potency,[10],inactive
same,Potency,[11],inactive
same,Potency,[12],inactive
same,max response,[13],10.4%
same,Potency,[14],inactive
same,Potency,[15],inactive
same,Potency,[16],inactive
same,Potency,[17],inactive
same,Potency,[18],inactive
same,Potency,[20],inactive
C(=C/c1ccccc1)/c1ccccc1,Potency,[1],inactive
same,outcome,[2],inactive
same,Potency,[3],inactive
same,Potency,[4],inactive
same,"activity change, positive = activation",[5],2.16%
same,Potency,[6],inactive
same,Potency,[7],inactive
same,Potency,[8],inactive
same,Potency,[9],inactive
same,Potency,[11],inactive
same,Potency,[12],inactive
same,max response,[13],-13.3%
same,Potency,[15],inactive
same,Potency,[16],inactive
same,Potency,[17],inactive
same,Potency,[18],inactive
same,Potency,[19],inactive
Cc1ccc(CCn2c3c(c4cc(Cl)ccc42)CN(C)CC3)cn1,Potency,[1],inactive
same,outcome,[2],inactive
same,Potency,[3],inactive
same,Potency,[4],inactive
same,"activity change, positive = activation",[5],48.3% [at 42.5 µM] (active)
same,Potency,[6],inactive
same,Potency,[7],19 µM (active)
same,Potency,[8],inactive
same,Potency,[9],inactive
same,Potency,[10],inactive
same,Potency,[12],inactive
same,Potency,[13],21.3 µM (active)
same,Potency,[14],inactive
same,Potency,[15],inactive
same,Potency,[16],inactive
same,Potency,[19],16.9 µM (active)
same,Potency,[20],inactive
